In PubChem BioAssay (EPA / NIEHS):
Inconclusive results are not listed. The source made the active and inactive calls. How the source made its calls: active means hit-call score of the fitted dose curve at least 0.9, where 1 is the maximum; inconclusive means response in the unintended direction; inactive means score below 0.9.

What was measured:
[1] = NVS_IC_rCaBTZCHL: NovaScreen (NVS) Ion Channel Assay for Calcium Channel, Type L, Benzothiazepine Site (CaBTZCHL) (AID 2283337)
Outline: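 Competitive displacement of a site-specific radioligand from rat cortex membranes, measured as signal loss against DMSO baseline by filter radiodetection after 1.5 h. Single-point 25 uM primary screen.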

[2] = system: guinea pig Histamine Receptor (H2), gene 100729734; experiment: NVS_GPCR_gH2: NovaScreen (NVS) G Protein-Coupled Receptor Assay for guinea pig Histamine Receptor (H2) (AID 2283342)
Outline: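 Radioligand displacement on guinea pig striatal membranes, 1 h after dosing, filter-based scintillation counting; loss of signal versus DMSO. Single-point screen at 25 uM in duplicate, then concentration-response up to 50 uM.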

[3] = molecular target: Estrogen receptor (Homo sapiens) (UniProt P03372); experiment: OT_ER_ERaERa_1440: Odyssey Thera (OT) 24-hour HEK293T Protein-Complementation Assay for Estrogen Receptor-alpha/-alpha Homodimer (AID 2283349);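 further: hits raise fluorescence above DMSO for agonists and antagonists alike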
Chain of Estrogen receptor (Homo sapiens) (P03372 whole entry, looked up, the tested form may be a part): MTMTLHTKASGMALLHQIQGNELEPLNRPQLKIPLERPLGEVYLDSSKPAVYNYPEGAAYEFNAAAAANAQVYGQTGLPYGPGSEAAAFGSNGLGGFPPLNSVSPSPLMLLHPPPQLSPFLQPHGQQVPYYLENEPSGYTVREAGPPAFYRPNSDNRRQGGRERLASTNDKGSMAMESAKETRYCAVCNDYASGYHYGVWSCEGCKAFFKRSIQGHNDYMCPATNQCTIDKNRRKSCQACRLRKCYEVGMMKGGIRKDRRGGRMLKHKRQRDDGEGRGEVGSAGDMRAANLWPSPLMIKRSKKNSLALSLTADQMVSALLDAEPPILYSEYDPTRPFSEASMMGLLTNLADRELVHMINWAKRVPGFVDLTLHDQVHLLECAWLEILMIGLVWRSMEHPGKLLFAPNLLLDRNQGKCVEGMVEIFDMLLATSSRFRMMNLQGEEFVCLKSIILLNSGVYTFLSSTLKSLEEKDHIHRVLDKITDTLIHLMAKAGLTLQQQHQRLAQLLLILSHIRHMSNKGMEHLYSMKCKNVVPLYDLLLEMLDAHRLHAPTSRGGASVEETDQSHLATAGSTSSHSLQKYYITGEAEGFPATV
Outline: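 Protein-fragment complementation between two human ERα ligand-binding domains (aa 310-547) in stably transfected HEK293T cells was monitored after 24 h treatment, using fluorescence intensity relative to vehicle controls.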

[4] = molecular target: Estrogen receptor (Homo sapiens) (UniProt P03372); experiment: OT_ER_ERaERa_0480: Odyssey Thera (OT) 8-hour HEK293T Protein-Complementation Assay for Estrogen Receptor-alpha/-alpha Homodimer (AID 2283351);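 further: rise in fluorescence from reassembled reporter fragments on ERα LBD homodimer in nucleus or whole cell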
Outline: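 Binding reporter in which dimerisation of ERα LBD (aa 310-547) fusions reconstitutes a fluorescent reporter in HEK293T cells. Compounds incubated 8 h; mean fluorescence intensity increase versus DMSO scored.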

[5] = molecular target: Estrogen receptor (Homo sapiens) + Estrogen receptor beta (Homo sapiens) (UniProt P03372+Q92731); experiment: OT_ER_ERaERb_1440: Odyssey Thera (OT) 24-hour HEK293T Protein-Complementation Assay for Estrogen Receptor-alpha/-beta Homodimer (AID 2283356);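 further: heteromer of ER alpha and ER beta binding domains; hits raise reporter fluorescence and both agonists and antagonists give an increase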
Outline: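 24 h exposure; HEK293T PCA cells with ERα/ERβ LBD fragments; signal rise in nuclear or whole-cell fluorescence over vehicle.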

[6] = molecular target: Estrogen receptor beta (Homo sapiens) (UniProt Q92731); experiment: OT_ER_ERbERb_0480: Odyssey Thera (OT) 8-hour HEK293T Protein-Complementation Assay for Estrogen Receptor-beta/-beta Homodimer (AID 2283357);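 further: active means signal gain over DMSO baseline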
Chain of Estrogen receptor beta (Homo sapiens) (Q92731 whole entry, looked up, the tested form may be a part): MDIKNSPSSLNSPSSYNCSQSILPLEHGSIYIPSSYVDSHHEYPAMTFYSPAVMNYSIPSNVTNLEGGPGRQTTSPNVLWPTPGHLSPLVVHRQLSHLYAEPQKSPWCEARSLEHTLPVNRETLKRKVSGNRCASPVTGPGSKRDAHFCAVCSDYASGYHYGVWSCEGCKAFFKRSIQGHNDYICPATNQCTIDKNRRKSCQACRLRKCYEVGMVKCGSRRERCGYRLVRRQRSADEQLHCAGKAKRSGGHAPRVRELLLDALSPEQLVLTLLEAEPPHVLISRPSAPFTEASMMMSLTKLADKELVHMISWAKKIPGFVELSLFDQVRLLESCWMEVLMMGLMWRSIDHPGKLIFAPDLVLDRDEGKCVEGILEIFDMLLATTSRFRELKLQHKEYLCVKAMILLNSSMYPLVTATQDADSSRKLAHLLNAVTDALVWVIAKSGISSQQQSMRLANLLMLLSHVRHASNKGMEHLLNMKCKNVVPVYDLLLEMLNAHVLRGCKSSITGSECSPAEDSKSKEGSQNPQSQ
Outline: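 Cells (HEK293T, stable ER-beta LBD PCA pair) are treated 8 hours, fixed and Draq5-stained; signal is fluorescence intensity increase relative to vehicle, fitted in the gain direction.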

[7] = molecular target: bovine Gamma-Aminobutyric Acid Type A Receptor Agonist (GABAR Agonist), GABRA1 (gene 780973) (UniProt P08219); experiment: NVS_LGIC_bGABAR_Agonist: NovaScreen (NVS) Ligand-Gated Ion Channel Assay for bovine Gamma-Aminobutyric Acid Type A Receptor Agonist (GABAR Agonist) (AID 2283338)
Chain of bovine Gamma-Aminobutyric Acid Type A Receptor Agonist (GABAR Agonist), GABRA1 (gene 780973) (P08219 whole entry, looked up): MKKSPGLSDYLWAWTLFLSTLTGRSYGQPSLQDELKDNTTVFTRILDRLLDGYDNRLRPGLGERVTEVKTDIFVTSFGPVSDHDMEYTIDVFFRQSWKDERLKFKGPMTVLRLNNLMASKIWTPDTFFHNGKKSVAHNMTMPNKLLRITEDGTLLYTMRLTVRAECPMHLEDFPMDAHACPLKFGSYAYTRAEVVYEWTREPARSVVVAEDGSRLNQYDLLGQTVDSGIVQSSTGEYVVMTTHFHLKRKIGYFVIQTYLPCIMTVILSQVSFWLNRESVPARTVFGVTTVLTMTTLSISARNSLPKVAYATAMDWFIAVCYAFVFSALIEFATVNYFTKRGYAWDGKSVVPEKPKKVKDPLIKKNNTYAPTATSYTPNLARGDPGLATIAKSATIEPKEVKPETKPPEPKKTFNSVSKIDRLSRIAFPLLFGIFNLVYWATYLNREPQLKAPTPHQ
Outline: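 Radioligand binding to bovine cerebellar membranes in agonist format, read by filter-based scintillation counting after 1 h. Primary screen in duplicate at 25 uM, with actives followed in concentration series. Gain of signal versus DMSO.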

[8] = molecular target: Small conductance calcium-activated potassium channel protein 1 (Rattus norvegicus) (UniProt P70606); experiment: NVS_IC_rKCaCh: NovaScreen (NVS) Ion Channel Assay for rat Potassium Channel, Ca2+ Act., VI (KCaCh) (AID 2283336)
Chain of Small conductance calcium-activated potassium channel protein 1 (Rattus norvegicus) (P70606 whole entry, looked up): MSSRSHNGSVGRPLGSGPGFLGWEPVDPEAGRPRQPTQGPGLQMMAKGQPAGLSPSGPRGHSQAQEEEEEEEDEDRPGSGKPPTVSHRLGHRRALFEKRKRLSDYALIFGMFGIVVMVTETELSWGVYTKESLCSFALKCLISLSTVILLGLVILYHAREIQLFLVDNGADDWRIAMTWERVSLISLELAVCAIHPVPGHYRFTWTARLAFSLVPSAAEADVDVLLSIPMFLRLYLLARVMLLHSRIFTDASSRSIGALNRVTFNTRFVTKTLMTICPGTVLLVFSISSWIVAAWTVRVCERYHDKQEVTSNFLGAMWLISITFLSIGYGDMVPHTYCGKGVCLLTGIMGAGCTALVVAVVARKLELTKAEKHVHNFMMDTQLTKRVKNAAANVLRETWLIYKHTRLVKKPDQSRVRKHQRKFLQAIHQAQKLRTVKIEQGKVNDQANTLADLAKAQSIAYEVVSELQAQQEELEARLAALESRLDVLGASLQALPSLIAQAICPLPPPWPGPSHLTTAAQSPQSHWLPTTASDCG
Outline: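 Radioligand binding to rat forebrain membranes, cell-free, read 1 hour after dosing by filter-based scintillation counting. Compounds first run in duplicate at 25 uM, actives then in concentration series; loss of signal vs DMSO indicates displacement.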

[9] = molecular target: chimpanzee Androgen Receptor (AR), AR (gene 747460) (UniProt O97775); experiment: NVS_NR_cAR: NovaScreen (NVS) Nuclear Receptor Binding Assay for chimpanzee Androgen Receptor (AR) (AID 2283346);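 further: radioligand displacement from AR measured by scintillation counting in a cell-free assay; a loss of bound radioligand signal versus DMSO counts as binding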
Chain of chimpanzee Androgen Receptor (AR), AR (gene 747460) (O97775 whole entry, looked up): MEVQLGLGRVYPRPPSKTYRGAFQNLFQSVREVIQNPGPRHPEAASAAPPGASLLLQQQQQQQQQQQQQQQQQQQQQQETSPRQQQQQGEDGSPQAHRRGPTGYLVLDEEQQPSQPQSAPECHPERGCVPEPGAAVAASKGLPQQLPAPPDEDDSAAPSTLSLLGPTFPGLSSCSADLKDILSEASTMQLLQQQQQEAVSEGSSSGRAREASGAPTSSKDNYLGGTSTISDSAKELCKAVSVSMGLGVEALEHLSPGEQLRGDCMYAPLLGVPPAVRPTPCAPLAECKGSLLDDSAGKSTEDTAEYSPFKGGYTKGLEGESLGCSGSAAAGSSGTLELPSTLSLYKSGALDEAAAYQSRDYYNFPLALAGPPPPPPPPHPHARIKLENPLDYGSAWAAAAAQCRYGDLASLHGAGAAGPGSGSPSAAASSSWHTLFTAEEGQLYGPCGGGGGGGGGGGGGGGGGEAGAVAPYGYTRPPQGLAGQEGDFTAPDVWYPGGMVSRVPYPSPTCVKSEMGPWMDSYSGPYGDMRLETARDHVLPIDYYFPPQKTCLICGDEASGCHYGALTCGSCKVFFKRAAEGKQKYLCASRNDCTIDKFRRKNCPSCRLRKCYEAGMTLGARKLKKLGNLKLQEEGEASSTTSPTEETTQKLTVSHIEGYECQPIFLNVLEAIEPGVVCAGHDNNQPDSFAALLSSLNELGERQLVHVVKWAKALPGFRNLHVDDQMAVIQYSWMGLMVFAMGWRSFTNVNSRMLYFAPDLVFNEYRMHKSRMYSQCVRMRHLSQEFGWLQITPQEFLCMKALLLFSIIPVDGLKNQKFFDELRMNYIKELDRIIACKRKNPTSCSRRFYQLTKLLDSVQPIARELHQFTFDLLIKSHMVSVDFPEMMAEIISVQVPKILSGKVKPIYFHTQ
Outline: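 Cell-free competition binding with insect-cell (Sf9/Sf21) extracted chimpanzee AR; scintillation signal from lysate at 72 h. Screened in duplicate at 25 uM, then concentration-response for actives; fitting relative to DMSO.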

[10] = molecular target: Bile acid receptor (Homo sapiens) (UniProt Q96RI1); experiment: NVS_NR_hFXR_Antagonist: NovaScreen (NVS) Nuclear Receptor Binding Assay for human Farnesoid X Receptor Antagonism (FXR) (AID 2283350)
Outline: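 Cell-free TR-FRET ligand-binding read-out on human FXR (NR1H4) in antagonist mode, measured 1 h after dosing. Primary screen in duplicate at 25 uM, actives retested in concentration series; signal loss scored versus DMSO.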

[11] = molecular target: Androgen Receptor/SRC-1 Co-activator, AR (gene 367) (UniProt P10275); experiment: OT_AR_ARSRC1_0960: Odyssey Thera (OT) 16-hour HEK293T Protein-Complementation Assay for Androgen Receptor/SRC-1 Co-activator (AID 2283353);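 further: actives raise the signal above DMSO so potency reflects increased AR and SRC-1 complex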
Chain of Androgen Receptor/SRC-1 Co-activator, AR (gene 367) (P10275 whole entry, looked up, the tested form may be a part): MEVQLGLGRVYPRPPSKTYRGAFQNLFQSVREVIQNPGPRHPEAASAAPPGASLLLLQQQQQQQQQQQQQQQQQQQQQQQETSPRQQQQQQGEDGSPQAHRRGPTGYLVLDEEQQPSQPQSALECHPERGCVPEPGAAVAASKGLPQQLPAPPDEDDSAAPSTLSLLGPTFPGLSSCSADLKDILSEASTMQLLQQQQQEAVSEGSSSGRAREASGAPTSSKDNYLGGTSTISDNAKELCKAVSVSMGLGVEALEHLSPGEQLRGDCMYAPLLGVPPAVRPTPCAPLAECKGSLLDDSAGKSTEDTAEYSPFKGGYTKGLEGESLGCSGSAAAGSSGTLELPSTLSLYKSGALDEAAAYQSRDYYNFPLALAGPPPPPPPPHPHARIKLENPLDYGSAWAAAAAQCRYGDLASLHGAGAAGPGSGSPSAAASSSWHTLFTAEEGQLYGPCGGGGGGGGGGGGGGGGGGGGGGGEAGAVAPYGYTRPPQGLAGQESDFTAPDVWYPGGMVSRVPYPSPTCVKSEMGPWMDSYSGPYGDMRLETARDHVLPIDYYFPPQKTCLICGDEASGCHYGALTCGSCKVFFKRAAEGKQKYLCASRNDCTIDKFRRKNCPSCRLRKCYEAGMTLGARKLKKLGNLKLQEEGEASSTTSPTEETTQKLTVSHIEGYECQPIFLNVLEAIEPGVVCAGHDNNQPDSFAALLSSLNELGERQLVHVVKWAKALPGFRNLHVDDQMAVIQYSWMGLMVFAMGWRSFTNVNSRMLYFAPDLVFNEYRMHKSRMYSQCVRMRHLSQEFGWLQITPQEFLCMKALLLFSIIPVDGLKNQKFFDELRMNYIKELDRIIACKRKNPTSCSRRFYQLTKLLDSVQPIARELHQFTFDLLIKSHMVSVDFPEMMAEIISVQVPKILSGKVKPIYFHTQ
Outline: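 Interaction of AR with SRC-1 was followed by YFP fragment complementation in HEK293T cells after 16 h of dosing. Gain of nuclear-over-cytoplasmic 488 nm fluorescence against DMSO controls defined activity.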

[12] = molecular target: Androgen Receptor/SRC-1 Co-activator, AR (gene 367) (UniProt P10275); experiment: OT_AR_ARSRC1_0480: Odyssey Thera (OT) 8-hour HEK293T Protein-Complementation Assay for Androgen Receptor/SRC-1 Co-activator (AID 2283354);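 further: hits raise the complementation signal above DMSO so AC50 marks enhancers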
Outline: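 Measures AR/SRC-1 binding by Venus YFP fragment complementation in HEK293T stable lines at 8 h post-dose. Imaging quantifies the 488nm nucleus/cytoplasm ratio in ≥400 cells; DMSO defines baseline.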

[13] = molecular target: rat Glutamate, MK-801 Agonist Site (GluNMDA_MK801), Grin1 (gene 24408) (UniProt P35439); experiment: NVS_LGIC_rGluNMDA_MK801_Agonist: NovaScreen (NVS) Ligand-Gated Ion Channel Assay for rat Glutamate, MK-801 Agonist Site (GluNMDA_MK801) (AID 2283340)
Outline: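 Radioligand binding at MK-801 site in rat forebrain membranes, 1.5 h incubation, filter-based scintillation counting. Initially 25 uM in duplicate; actives then run in concentration-response up to 50 uM, fitted for gain of signal versus DMSO.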

[14] = molecular target: bovine Estrogen Receptor (ER), ESR1 (gene 407238) (UniProt P49884); experiment: NVS_NR_bER: NovaScreen (NVS) Nuclear Receptor Binding Assay for bovine Estrogen Receptor (ER) (AID 2283345);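 further: actives lower the bound radioligand count which means they displace the ER ligand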
Outline: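 Bovine uterine membranes; tritiated or iodinated radioligand; competitive displacement; 18 h; scintillation read; DMSO negative control; 25 uM duplicates, then concentration series for actives.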

[15] = system: NCBI gene 100848466; experiment: NVS_NR_bPR: NovaScreen (NVS) Nuclear Receptor Binding Assay for bovine Progextron Receptor (PR) (AID 2283343);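 further: actives lower bound radioligand signal below DMSO meaning displacement of the label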
Outline: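 Membranes from bovine uterus; radiolabelled ligand plus test chemical; 18 h; scintillation read-out. Activity = signal loss vs DMSO. Primary: 25 uM, duplicate; secondary: concentration series.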

[16] = molecular target: rat Mineralocorticoid Receptor (MR), Nr3c2 (gene 25672) (UniProt P22199); experiment: NVS_NR_rMR: NovaScreen (NVS) Nuclear Receptor Binding Assay for rat Mineralocorticoid Receptor (MR) (AID 2283355)
Chain of rat Mineralocorticoid Receptor (MR), Nr3c2 (gene 25672) (P22199 whole entry, looked up): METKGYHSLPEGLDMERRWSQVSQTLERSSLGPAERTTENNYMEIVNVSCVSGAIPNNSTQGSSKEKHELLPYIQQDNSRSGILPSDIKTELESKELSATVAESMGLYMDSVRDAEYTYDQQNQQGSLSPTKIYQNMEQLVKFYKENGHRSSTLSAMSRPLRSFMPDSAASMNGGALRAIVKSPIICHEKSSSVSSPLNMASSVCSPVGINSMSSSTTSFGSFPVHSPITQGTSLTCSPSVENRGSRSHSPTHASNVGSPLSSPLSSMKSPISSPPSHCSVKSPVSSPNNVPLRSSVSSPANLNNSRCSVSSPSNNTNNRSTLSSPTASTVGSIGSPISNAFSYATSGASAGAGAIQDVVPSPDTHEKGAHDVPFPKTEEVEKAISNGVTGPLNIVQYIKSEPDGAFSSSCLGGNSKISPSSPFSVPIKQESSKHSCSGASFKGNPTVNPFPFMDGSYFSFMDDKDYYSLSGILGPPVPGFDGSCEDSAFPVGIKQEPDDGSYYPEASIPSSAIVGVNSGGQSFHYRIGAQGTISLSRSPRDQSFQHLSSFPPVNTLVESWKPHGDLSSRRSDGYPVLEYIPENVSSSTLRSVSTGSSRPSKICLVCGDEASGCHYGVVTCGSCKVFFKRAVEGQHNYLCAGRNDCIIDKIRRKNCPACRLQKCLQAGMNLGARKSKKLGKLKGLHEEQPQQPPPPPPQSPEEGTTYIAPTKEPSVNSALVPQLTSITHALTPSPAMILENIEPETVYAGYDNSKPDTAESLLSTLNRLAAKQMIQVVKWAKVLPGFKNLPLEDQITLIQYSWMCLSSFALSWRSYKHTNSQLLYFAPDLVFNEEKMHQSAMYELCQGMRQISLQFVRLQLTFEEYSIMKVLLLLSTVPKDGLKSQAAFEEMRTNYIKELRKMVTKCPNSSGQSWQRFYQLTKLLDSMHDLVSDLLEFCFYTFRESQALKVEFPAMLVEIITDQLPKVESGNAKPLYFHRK
Outline: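 Adrenalectomized rat brain supernatant was dosed with test chemical, then radioligand binding was measured by scintillation counting at 24 h. Initial testing ran in duplicate at 25 uM, followed by concentration series for actives.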

CC[C@H]1CC[C@H](NCc2cc3c(cc2OC)[C@H]2C[C@H]2C(=O)N3C)[C@H](c2ccccc2)N1
AC50 [1]: 3.79 µM (active)
AC50 [2]: 16 µM (active)
outcome [3]: inactive
outcome [4]: inactive
outcome [5]: inactive
outcome [6]: inactive

Nc1cccc(N)c1
AC50 [7]: 6.48 µM (active)

CCCCCCCCCCCCCCCO
outcome [7]: inactive
outcome [6]: inactive

CCOC(=O)COc1ccc2c(c1)CC(NCC(O)c1cccc(Cl)c1)CC2 (configuration not stated)
AC50 [2]: 32 µM (active)
outcome [3]: inactive
outcome [4]: inactive

CCOCCO
outcome [8]: inactive
outcome [6]: inactive

O=C(O)CC(O)C(=O)O (configuration not stated)
outcome [8]: inactive
outcome [2]: inactive

Cc1ccc(C)c(O)c1
outcome [7]: inactive

CNS(=O)(=O)c1cc(C(=O)N2CCC(CCN3C4CCC3CC(n3c(C)nc5ccccc53)C4)(c3cccc(F)c3)CC2)c(Cl)cc1F (configuration not stated)
AC50 [1]: 7.92 µM (active)
AC50 [2]: 8.76 µM (active)
AC50 [9]: 11.3 µM (active)
AC50 [10]: 8.21 µM (active)
AC50 [11]: 31.9 µM (active)
AC50 [12]: 32 µM (active)
outcome [6]: inactive

Fc1ccccc1[C@@H](F)COC1CCC(Nc2ncnc3[nH]ncc23)CC1 (some centres not stated)
outcome [13]: inactive
outcome [2]: inactive
AC50 [11]: 33.2 µM (active)
AC50 [12]: 50 µM (active)
outcome [6]: inactive

CCOC(=O)c1ccc(C2CCC(NC[C@H](O)COc3ccc(O)c(NS(C)(=O)=O)c3)CC2)cc1 (some centres not stated)
AC50 [1]: 7.7 µM (active)
AC50 [2]: 9.42 µM (active)
outcome [6]: inactive

Nc1ccc(Nc2ccccc2)cc1
outcome [2]: inactive
outcome [14]: inactive
outcome [3]: inactive

Oc1ccc2c(c1)-c1ccccc1C2
AC50 [15]: 25 µM (active)
AC50 [9]: 8.77 µM (active)
AC50 [11]: 35.1 µM (active)
AC50 [12]: 50 µM (active)
outcome [16]: inactive
AC50 [6]: 12.7 µM (active)

CCOc1cccc(-n2cc(C(=O)N3CCN(c4cc(C(=O)O)c5ccccc5c4)CC3)nc2-c2ccc(C)cc2)c1
outcome [2]: inactive
AC50 [9]: 20.4 µM (active)
AC50 [11]: 23.9 µM (active)
outcome [12]: inactive
outcome [6]: inactive

CC(=O)OC[C@H]1O[C@@](COC(C)=O)(O[C@H]2O[C@H](COC(C)=O)[C@@H](OC(C)=O)[C@H](OC(C)=O)[C@H]2OC(C)=O)[C@@H](OC(C)=O)[C@@H]1OC(C)=O
outcome [7]: inactive
outcome [6]: inactive

O=c1[nH]c2ccc(S(=O)CCN3CCC(Cc4ccc(F)cc4)CC3)cc2o1 (configuration not stated)
outcome [13]: inactive
AC50 [2]: 1.21 µM (active)
outcome [3]: inactive
outcome [4]: inactive
outcome [5]: inactive

Cc1[nH]cnc1C[C@H]1CCc2c(C)c3ccccc3n2C1=O
outcome [1]: inactive
AC50 [7]: 9.14 µM (active)
AC50 [2]: 12.2 µM (active)
outcome [6]: inactive
